Assay results: PubChem BioAssay (NCATS)
Where “and” joins values, the source holds several entries; their conditions need not be identical. Equal entries are not always repeated. Records with an inconclusive call do not appear. Where a call stands in place of a potency, no number is given. The source holds several records for some structures; these can differ, active in one and inactive in another. Calls of active or inactive are those of the source. Unless noted, the call rests on the fitted dose curve; in most records, active means well fitted curve in the direction sought with a large enough effect; inconclusive means small, poorly fitted or top-dose-only effect, or another doubt; inactive means no such curve, though single readings can be large; an effect the other way counts as inactive or inconclusive.

Legend:
[1] = P-glycoprotein substrates identified in KB-8-5-11 adenocarcinoma cell line, qHTS therapeutic library screen (AID 1346987); further: nearly all actives have a fitted effect of over 65% in size; further: potency means the concentration at half of the fitted maximal effect
Outline: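 In this qHTS, P-gp-rich KB-8-5-11 cells received library compounds across a concentration range. Viability was quantified by luminescence after 72 h at 37 degree C.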

[2] = Natriuretic polypeptide receptor (hNpr1) antagonism - Pilot counterscreen GloSensor control cell line (AID 1347045; calls by dose curve)
Outline: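 HEK293 cGMP-sensor cells; 2% GloSensor reagent 2 h RT; LOPAC compounds in 1:5 titrations 30-50 min; 50 uM SNP 20 min; luminescence pre-read and post-read.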

[3] = biological target: Atrial natriuretic peptide receptor 2 (Homo sapiens) (UniProt P20594); experiment: Natriuretic polypeptide receptor (hNpr2) antagonism - Pilot subtype selectivity assay (AID 1347050; calls by dose curve)
Sequence of Atrial natriuretic peptide receptor 2 (Homo sapiens) (P20594 whole entry, looked up): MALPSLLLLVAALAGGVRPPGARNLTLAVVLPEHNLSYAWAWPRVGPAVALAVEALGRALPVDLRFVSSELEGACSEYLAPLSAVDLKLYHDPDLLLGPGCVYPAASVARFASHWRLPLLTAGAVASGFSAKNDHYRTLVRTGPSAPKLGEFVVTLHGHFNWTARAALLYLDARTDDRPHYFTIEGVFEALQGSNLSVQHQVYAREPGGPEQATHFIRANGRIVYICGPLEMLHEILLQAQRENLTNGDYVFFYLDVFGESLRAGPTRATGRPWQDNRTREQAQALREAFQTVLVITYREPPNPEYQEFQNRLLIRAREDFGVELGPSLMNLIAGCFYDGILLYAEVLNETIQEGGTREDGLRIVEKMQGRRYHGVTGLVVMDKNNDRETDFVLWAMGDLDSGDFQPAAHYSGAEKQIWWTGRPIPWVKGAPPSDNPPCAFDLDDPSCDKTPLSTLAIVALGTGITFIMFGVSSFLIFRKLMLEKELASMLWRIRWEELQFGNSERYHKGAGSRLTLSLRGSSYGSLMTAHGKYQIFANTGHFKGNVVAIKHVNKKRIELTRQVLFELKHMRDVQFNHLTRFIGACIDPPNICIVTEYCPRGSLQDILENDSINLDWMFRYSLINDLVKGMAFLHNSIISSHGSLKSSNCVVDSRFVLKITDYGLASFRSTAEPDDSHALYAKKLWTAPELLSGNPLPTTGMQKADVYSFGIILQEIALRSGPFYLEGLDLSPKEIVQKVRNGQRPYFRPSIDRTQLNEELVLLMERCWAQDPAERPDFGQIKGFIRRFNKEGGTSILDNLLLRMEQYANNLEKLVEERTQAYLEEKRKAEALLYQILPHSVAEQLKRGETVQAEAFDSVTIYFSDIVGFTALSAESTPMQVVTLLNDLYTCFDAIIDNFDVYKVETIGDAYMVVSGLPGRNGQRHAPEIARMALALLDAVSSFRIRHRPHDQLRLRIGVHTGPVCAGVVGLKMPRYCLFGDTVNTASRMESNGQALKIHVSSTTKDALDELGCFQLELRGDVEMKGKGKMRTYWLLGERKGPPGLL
Outline: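 Antagonist mode: compounds (LOPAC1280, seven 1:5 dilutions) added 30 min before 1 nM hNppC stimulation of hNpr2-HEK293 cGMP-sensor cells; luminescence read before and 20 min after agonist at ambient temperature.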

[4] = NS1 protein of Zika virus - qHTS assay to identify small molecule inhibitors in human HEK 293 cells (AID 1347053); further: nearly all actives have a fitted effect of over 55% in size
Outline: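 Read-out is a two-antibody TR-FRET for ZIKV NS1, normalized between uninfected cells and infected cells. Compound added 1 h before MR766 infection at MOI 0.5; human HEK 293 cells incubated 24 h, 37 C.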

[5] = biological target: T1, Tyrosine-protein phosphatase non-receptor type substrate 1 (Homo sapiens) + Leukocyte surface antigen CD47 (Homo sapiens) (UniProt P78324+Q08722); experiment: CD47-SIRPalpha protein protein interaction - LANCE assay qHTS validation (AID 1347057; active means well fitted curve in the direction sought with a large enough effect in the signal ratio, with a control signal flat, not every such curve was filed as active; the % refers to the signal ratio)
T1 sequence (P78324 whole entry, looked up, the tested form may be a part): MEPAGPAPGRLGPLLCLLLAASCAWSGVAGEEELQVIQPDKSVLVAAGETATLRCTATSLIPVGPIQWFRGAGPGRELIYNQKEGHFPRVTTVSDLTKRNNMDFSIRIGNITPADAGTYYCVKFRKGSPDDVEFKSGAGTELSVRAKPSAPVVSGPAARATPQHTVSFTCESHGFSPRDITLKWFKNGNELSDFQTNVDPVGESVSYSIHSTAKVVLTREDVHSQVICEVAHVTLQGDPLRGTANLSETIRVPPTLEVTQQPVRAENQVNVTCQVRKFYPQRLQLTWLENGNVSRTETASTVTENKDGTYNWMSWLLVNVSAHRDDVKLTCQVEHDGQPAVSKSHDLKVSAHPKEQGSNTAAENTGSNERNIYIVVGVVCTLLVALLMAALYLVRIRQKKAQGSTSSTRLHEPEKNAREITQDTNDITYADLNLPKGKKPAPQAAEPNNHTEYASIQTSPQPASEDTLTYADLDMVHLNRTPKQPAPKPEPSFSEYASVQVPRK
T1 sequence (Q08722 whole entry, looked up, the tested form may be a part): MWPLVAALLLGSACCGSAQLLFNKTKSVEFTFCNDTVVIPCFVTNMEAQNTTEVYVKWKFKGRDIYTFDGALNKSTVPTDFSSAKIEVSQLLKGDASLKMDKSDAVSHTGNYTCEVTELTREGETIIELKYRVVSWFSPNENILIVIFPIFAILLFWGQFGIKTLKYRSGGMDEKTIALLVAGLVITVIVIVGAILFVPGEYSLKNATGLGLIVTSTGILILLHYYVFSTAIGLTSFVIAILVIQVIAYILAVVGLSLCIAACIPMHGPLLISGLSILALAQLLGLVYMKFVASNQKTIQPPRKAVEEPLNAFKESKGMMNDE
Outline: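 Inhibition of soluble CD47/SIRPalpha ectodomain association by titrated compounds, measured as 665/615 nm time-resolved FRET ratio after sequential 30 min room-temperature incubations.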

[6] = biological target: T1, Tyrosine-protein phosphatase non-receptor type substrate 1 (Homo sapiens) + Leukocyte surface antigen CD47 (Homo sapiens); experiment: CD47-SIRPalpha protein protein interaction - HTRF assay qHTS validation (AID 1347058; active means well fitted curve in the direction sought with a large enough effect in the signal ratio, not every such curve was filed as active; the % refers to the signal ratio)
Outline: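 Soluble extracellular domains (6His-CD47, Avi-tag-biotinylated SIRPalpha) in PBS pH 7.4 with 0.05% IGEPAL CA-630. Compounds were preincubated 30 min at RT with CD47 and anti-His-Eu, then SIRPalpha and SAV-XL665 were added. TR-FRET 665/615 ratio.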

[7] = biological target: Parathyroid hormone/parathyroid hormone-related peptide receptor (Homo sapiens) (UniProt Q03431); experiment: qHTS for PTHR1 Agonists: Optimization Screen against the NCGC LOPAC library (AID 1347079);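 further: GloSensor cAMP luminescence in HEK-293 GP2 cells expressing human PTHR1 with IBMX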
Sequence of Parathyroid hormone/parathyroid hormone-related peptide receptor (Homo sapiens) (Q03431 whole entry, looked up): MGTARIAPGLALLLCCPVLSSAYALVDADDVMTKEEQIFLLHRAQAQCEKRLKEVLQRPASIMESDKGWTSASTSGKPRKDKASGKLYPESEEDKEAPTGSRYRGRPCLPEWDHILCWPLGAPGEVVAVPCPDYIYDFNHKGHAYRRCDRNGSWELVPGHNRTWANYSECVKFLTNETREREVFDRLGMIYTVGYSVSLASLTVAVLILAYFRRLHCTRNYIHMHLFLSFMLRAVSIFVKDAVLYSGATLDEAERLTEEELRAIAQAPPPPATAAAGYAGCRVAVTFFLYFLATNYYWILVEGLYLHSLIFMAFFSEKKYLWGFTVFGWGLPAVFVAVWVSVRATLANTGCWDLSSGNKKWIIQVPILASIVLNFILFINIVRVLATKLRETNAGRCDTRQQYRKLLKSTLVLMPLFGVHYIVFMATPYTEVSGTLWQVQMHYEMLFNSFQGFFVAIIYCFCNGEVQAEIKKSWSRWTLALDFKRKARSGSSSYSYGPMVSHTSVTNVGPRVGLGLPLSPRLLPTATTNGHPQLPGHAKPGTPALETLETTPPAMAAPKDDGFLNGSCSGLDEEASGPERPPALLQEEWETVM
Outline: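 Signal increase flags agonism. GP2 cells, derived from HEK-293, express human PTHR1 and a GloSensor cAMP construct.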

[8] = qHTS of pediatric cancer cell lines to identify multiple opportunities for drug repurposing: Primary screen for TC32 cells (AID 1347089); further: nearly all actives have a fitted effect of over 60% in size
Outline: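 Luminescent CellTiter-Glo read-out of metabolically active TC32 cells after 48 h compound exposure. Primary: MIPE 11-point, 0.78 nM–46 µM; NPC 8-point, 0.59 nM–46 µM. Confirmatory: 11-point dilutions.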

[9] = qHTS of pediatric cancer cell lines to identify multiple opportunities for drug repurposing: Primary screen for SK-N-MC cells (AID 1347093); further: potency means the concentration at half of the fitted maximal effect
Outline: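 Metabolically active cells were quantified by ATP-dependent luminescence (CellTiter-Glo, 15 min at room temperature) following 48 h treatment. Cells had been plated at 500-1,000 per well and settled for 5 h beforehand.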

[10] = qHTS of pediatric cancer cell lines to identify multiple opportunities for drug repurposing: Primary screen for BT-37 cells (AID 1347094)
Outline: (§1)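 Following a 5-hour attachment period, cells at 500-1,000/well received compounds and were cultured for 48 hours. CellTiter-Glo was added and luminescence read to estimate viable, metabolically active cells.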

[11] = qHTS of pediatric cancer cell lines to identify multiple opportunities for drug repurposing: Primary screen for NB-EBc1 cells (AID 1347095); further: potency means the concentration at half of the fitted maximal effect
Outline: as §1

[12] = qHTS of pediatric cancer cell lines to identify multiple opportunities for drug repurposing: Primary screen for U-2 OS cells (AID 1347096); further: nearly all actives have a fitted effect of over 50% in size
Outline: (§2)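 Cells (500-1,000/well) rested 5 h, then received compounds for 48 h; metabolically active cells were measured by CellTiter-Glo luminescence. Final concentrations spanned up to 46 µM (MIPE, 11-point) or 0.59 nM-46 µM (NPC, 8-point) in primary screens, 11-point in follow-ups.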

[13] = qHTS of pediatric cancer cell lines to identify multiple opportunities for drug repurposing: Primary screen for Saos-2 cells (AID 1347097); further: nearly all actives have a fitted effect of over 40% in size; further: potency means the concentration at half of the fitted maximal effect
Outline: as §1

[14] = qHTS of pediatric cancer cell lines to identify multiple opportunities for drug repurposing: Primary screen for SK-N-SH cells (AID 1347098); further: nearly all actives have a fitted effect of over 65% in size; further: potency means the concentration at half of the fitted maximal effect
Outline: as §2

[15] = qHTS of pediatric cancer cell lines to identify multiple opportunities for drug repurposing: Primary screen for DAOY cells (AID 1347090); further: nearly all actives have a fitted effect of over 55% in size
Outline: (§3)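 Cell viability, CellTiter-Glo luminescence; 500-1,000 cells/well, 8- or 11-point titration, 48 h compound exposure at 37 degrees C, 5% CO2. Controls: DMSO neutral, bortezomib 2.3 µM final as positive.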

[16] = qHTS of pediatric cancer cell lines to identify multiple opportunities for drug repurposing: Primary screen for SJ-GBM2 cells (AID 1347091); further: potency means the concentration at half of the fitted maximal effect
Outline: as §3

[17] = P-glycoprotein substrates identified in KB-3-1 adenocarcinoma cell line, qHTS therapeutic library screen (AID 1346986); conditions: KB-3-1 parental cells viability, CellTiter-Glo, 72 h; at 44.5 µM (top of the series); further: nearly all actives have a fitted effect of over 60% in size
Outline: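 Dose-response cytotoxicity, KB-3-1 vs P-gp-high KB-8-5-11, no colchicine in assay medium. Read: CellTiter-Glo at 72 h.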

[18] = qHTS of pediatric cancer cell lines to identify multiple opportunities for drug repurposing: Primary screen for A673 cells (AID 1347092); further: nearly all actives have a fitted effect of over 45% in size; further: potency means the concentration at half of the fitted maximal effect
Outline: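 A673 cells (500-1,000 cells/well in growth media) were pre-incubated 5 h at 37 degrees C, then exposed to compounds for 48 h. Viability was read as CellTiter-Glo luminescence; concentration-response curves came directly from the primary screen.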

Row | SMILES | Potency [1] | Potency [2] | Potency [3] | Potency [4] | outcome [5] | outcome [6] | outcome [7] | Potency [8] | Potency [9] | Potency [10] | Potency [11] | Potency [12] | Potency [13] | Potency [14] | Potency [15] | Potency [16] | outcome [17] | Potency [18]
1 | CC(C)NCC(O)c1ccc(NS(C)(=O)=O)cc1 (stereo not given) | inactive | inactive | inactive | inactive | inactive | inactive | inactive | inactive | 10.5 µM (active) | inactive | inactive | inactive | inactive | inactive |  |  |  | 
2 | CC1CC2C3CCC4=CC(=O)C=C[C@]4(C)[C@@]3(F)[C@@H](O)C[C@]2(C)[C@@]1(O)C(=O)CO (stereo not given in full) | inactive | inactive | inactive | inactive | inactive | inactive | inactive | inactive | 13.2 µM (active) | inactive | inactive | inactive | inactive | inactive | inactive | inactive |  | 
3 | COc1ccc(-c2ccc3cc(C(=O)O)ccc3c2)cc1C12CC3CC(CC(C3)C1)C2 | 13 µM (active) and inactive |  |  | inactive |  |  |  | inactive | 668 nM (active) and 1.05 µM (active) | inactive | 2.35 µM (active) | inactive | 18.7 µM (active) | inactive |  | 1.87 µM (active) | inactive | 
4 | O=C(O)c1cn(C2CC2)c2cc(N3CCNCC3)c(F)cc2c1=O | inactive |  |  | inactive |  |  |  | inactive | inactive | inactive | inactive | inactive | inactive | inactive | inactive |  | inactive | 
5 | CC(=O)[C@H]1CC[C@H]2[C@@H]3CCC4=CC(=O)CC[C@]4(C)[C@H]3CC[C@]12C | 11.8 µM (active) |  | inactive | inactive | inactive | inactive | inactive | inactive | 0.526 µM (active) |  | inactive | inactive |  | 12.1 µM (active) |  |  |  | 
6 | COc1ccc(C(=O)CC(=O)c2ccc(C(C)(C)C)cc2)cc1 | inactive |  |  | inactive |  |  |  |  |  |  |  |  |  |  |  |  |  | 
7 | CNC1CCCN(c2c(F)cc3c(=O)c(C(=O)O)cn(C4CC4)c3c2OC)C1 (stereo not given) | inactive |  |  | inactive |  |  |  | inactive | inactive | inactive | inactive | inactive | inactive |  | inactive |  | inactive | 
8 | CCCCS(=N)(=O)CCC(N)C(=O)O (stereo not given) | inactive | inactive | inactive | inactive | inactive | inactive | inactive | inactive |  | inactive | inactive | inactive | inactive |  | inactive | inactive |  | 23.5 µM (active)
9 | OCc1ccc(-c2nn(Cc3ccccc3)c3ccccc23)o1 |  | inactive |  | inactive | inactive | inactive | inactive | inactive |  | inactive | inactive | inactive |  | inactive | inactive | inactive | inactive | 
10 | CCN(C)C(=O)Oc1cccc([C@H](C)N(C)C)c1 | inactive |  |  | inactive |  |  |  | inactive | inactive | inactive | inactive | inactive | inactive | inactive | inactive | inactive |  | inactive
11 | COc1nc(N)nc2c1ncn2[C@@H]1O[C@H](CO)[C@@H](O)[C@@H]1O | inactive |  |  | inactive |  |  |  | inactive | inactive | inactive | inactive | inactive | inactive | inactive | inactive |  | inactive | 
12 | O=c1oc2c(O)c(O)cc3c(=O)oc4c(O)c(O)cc1c4c23 | inactive |  |  | inactive |  |  |  | inactive | inactive | inactive | inactive | inactive | inactive | inactive | inactive | inactive |  | 
13 | CC(C)C1CCC(C(=O)N[C@H](Cc2ccccc2)C(=O)O)CC1 (stereo not given in full) | inactive |  |  | inactive |  |  |  | inactive | inactive | inactive | inactive | inactive | inactive | inactive | inactive | inactive |  | 
14 | CCCc1cc(C(N)=S)ccn1 | inactive |  |  | inactive |  |  |  | inactive | inactive | inactive | inactive | inactive | inactive | inactive | inactive |  |  | inactive
15 | CCC(C)(C)c1ccc(CC(C)CN2C[C@@H](C)O[C@@H](C)C2)cc1 (stereo not given in full) | inactive |  |  | inactive |  |  |  | inactive |  | inactive | inactive | inactive |  | inactive | inactive | inactive |  | 
16 | CCc1cc(C(N)=S)ccn1 | inactive |  |  | inactive |  |  |  | inactive | inactive | inactive | inactive | inactive | inactive | inactive | inactive |  |  | inactive
17 | COc1ccc2c(c1)c(CC(=O)OCC(=O)O)c(C)n2C(=O)c1ccc(Cl)cc1 | inactive |  |  | inactive |  |  |  | inactive |  | inactive | inactive | inactive | inactive | inactive | inactive | inactive |  | 
18 | CCN[C@H]1C[C@H](C)S(=O)(=O)c2sc(S(N)(=O)=O)cc21 | inactive |  |  | inactive |  |  |  | inactive | inactive | inactive | inactive | inactive | inactive | inactive | inactive |  |  | inactive
